The source of these data is PubChem BioAssay (Tox21).

Inconclusive results are not listed. A call without a number means that no potency is given here. Activity calls are given as the source filed them. Unless noted, calls follow the shape of the dose curve; as a rule, active = well fitted cell-killing curve with a large enough effect in the repeat runs; inconclusive = weak or mixed curves, or effect the other way; inactive = flat fitted curve, though single readings scatter.

Thyrotropin-releasing hormone receptor (Homo sapiens), sequence (P34981 whole entry, looked up): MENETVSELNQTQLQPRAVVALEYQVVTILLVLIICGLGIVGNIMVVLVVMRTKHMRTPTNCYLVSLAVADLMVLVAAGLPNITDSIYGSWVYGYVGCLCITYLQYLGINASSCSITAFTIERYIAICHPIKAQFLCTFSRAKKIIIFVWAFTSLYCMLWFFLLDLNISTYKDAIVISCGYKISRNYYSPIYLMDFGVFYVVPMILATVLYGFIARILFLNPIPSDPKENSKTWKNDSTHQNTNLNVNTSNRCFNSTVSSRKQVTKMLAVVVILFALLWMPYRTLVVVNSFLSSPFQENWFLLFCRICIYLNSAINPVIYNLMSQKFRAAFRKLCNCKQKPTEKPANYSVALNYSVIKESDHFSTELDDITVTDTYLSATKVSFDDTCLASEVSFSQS

The first experiment concerns the target Thyrotropin-releasing hormone receptor (Homo sapiens) (UniProt P34981). Kind of experiment: qHTS assay to identify small molecule antagonists of the thyrotropin-releasing hormone receptor (TRHR) signaling pathway (AID 1346877; active = well fitted inhibition curve with a large enough effect in the repeat runs, not every such curve was filed as active). The conditions noted are these: TRHR-HEK293, TRH-induced calcium fluorescence, antagonist mode; series mostly up to 51.3 µM. The gist of the method:
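TRHR-expressing HEK293 cells were seeded, cultured 18 h at 37 °C, then loaded with calcium dye for 2 h. Compounds were pre-incubated 5 min at room temperature before 1 nM TRH (final) was added, and kinetic fluorescence was recorded for 3 min.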
With `CC(C)(C)c1ccc(O)c(O)c1`, the outcome was inactive.

Regarding `CCOC(C)(C)C`, the outcome was inactive.

For the compound `N=C(N)c1ccccc1`, the outcome was inactive.

On to `COc1cc(C(=O)N2CCCCCCC2)cc(OC)c1OC`, for which the outcome was inactive.

For the compound `CC(NC(CCc1ccccc1)C(=O)O)C(=O)N1C(=O)N(C)CC1C(=O)O` (stereo unspecified), the outcome was inactive.

On to `N#Cc1ccc(C2CCCc3cncn32)cc1` (stereo unspecified), for which the outcome was inactive.

Regarding `Cc1ccc(Cl)cc1Cl`, the outcome was inactive.

With `CCCC(=O)O[C@]1(C(=O)CO)CC[C@H]2[C@@H]3CCC4=CC(=O)CC[C@]4(C)[C@H]3[C@@H](O)C[C@@]21C`, the result was inactive.

With `CCOC(=O)c1cccc(N)c1`, the outcome was inactive.

As for `CCCN(CCC)CCc1cccc2c1CC(=O)N2`, the outcome was inactive.

Take `O=c1n(CCO)c(=O)n(CCO)c(=O)n1CCO`: the result was inactive.

`NS(=O)(=O)c1cc(C(=O)O)cc(N2CCCC2)c1Oc1ccccc1`: the result was inactive.

Regarding `CN1CC(=O)NC1=N`, the outcome was inactive.

With `CCCCCCOC(=O)CCCCC(=O)OCCCCCC`, the outcome was inactive.

With `CO[C@]12C[C@@H](COC(=O)c3cncc(Br)c3)CN(C)[C@@H]1Cc1cn(C)c3cccc2c13`, the outcome was inactive.

As for `CC(C)(O)C#CC(C)(C)O`, the result was inactive.

In the case of `COc1ccc(CCN(C)CCCC(C#N)(c2cc(OC)c(OC)c(OC)c2)C(C)C)cc1OC` (stereo unspecified), the outcome was inactive.

Turning to `N=c1nc(N2CCCCC2)cc(N)n1O`, the outcome was inactive.

As to `CCC(C)S` (stereo unspecified), the activity, negative = inhibition is -1.08% [at 1.81 µM] (inactive).

`CCc1cccc2c(CCO)c[nH]c12`: the outcome was inactive.

Regarding `NS(=O)(=O)c1cc2c(cc1Cl)NC(C1CC3C=CC1C3)NS2(=O)=O` (stereo unspecified), the outcome was inactive.

With `O=C(O)CCCc1ccccc1`, the outcome was inactive.

Turning to `Cn1cc(S(C)=O)c(=O)c2ccc(F)cc21` (stereo unspecified), the outcome was inactive.

As to `CC(=O)OCC(CCn1cnc2cnc(N)nc21)COC(C)=O`, the outcome was inactive.

The next experiment has the same target. Kind of experiment: qHTS assay to identify small molecule agonists of the thyrotropin-releasing hormone receptor (TRHR) signaling pathway (AID 1346891; calls by dose curve). The conditions noted are these: TRHR-HEK293 calcium fluorescence, agonist mode; series mostly up to 57.6 µM. The gist of the method: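 Screening of agonists relied on calcium signalling in HEK293 cells expressing human TRHR: dye loading 2 h at 37 °C preceded compound addition and a 3-min fluorescence time course.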
In general terms: In qHTS, concentration-response curves come from the screen itself.
For the compound `CC(C)(C)c1ccc(O)c(O)c1`, the outcome was inactive.

Regarding `CCOC(C)(C)C`, the outcome was inactive.

In the case of `N=C(N)c1ccccc1`, the outcome was inactive.

On to `Cc1cnc(NS(=O)(=O)c2ccc(N)cc2)nc1`, for which the result was inactive.

In the case of `COc1cc(C(=O)N2CCCCCCC2)cc(OC)c1OC`, the result was inactive.

Consider `CC(NC(CCc1ccccc1)C(=O)O)C(=O)N1C(=O)N(C)CC1C(=O)O` (stereo unspecified), for which the result was inactive.

For the compound `N#Cc1ccc(C2CCCc3cncn32)cc1` (stereo unspecified), the result was inactive.

As for `Cc1ccc(Cl)cc1Cl`, the outcome was inactive.

For the compound `CCCC(=O)O[C@]1(C(=O)CO)CC[C@H]2[C@@H]3CCC4=CC(=O)CC[C@]4(C)[C@H]3[C@@H](O)C[C@@]21C`, the result was inactive.

Turning to `CCOC(=O)c1cccc(N)c1`, the outcome was inactive.

As for `CCCN(CCC)CCc1cccc2c1CC(=O)N2`, the outcome was inactive.

For `CC(C)CNCC(C)C`, the result was inactive.

In the case of `O=c1n(CCO)c(=O)n(CCO)c(=O)n1CCO`, the result was inactive.

Consider `NS(=O)(=O)c1cc(C(=O)O)cc(N2CCCC2)c1Oc1ccccc1`, for which the outcome was inactive.

With `CN1CC(=O)NC1=N`, the result was inactive.

Regarding `CCCCCCOC(=O)CCCCC(=O)OCCCCCC`, the result was inactive.

As for `CO[C@]12C[C@@H](COC(=O)c3cncc(Br)c3)CN(C)[C@@H]1Cc1cn(C)c3cccc2c13`, the result was inactive.

On to `CC(C)(O)C#CC(C)(C)O`, for which the outcome was inactive.

Turning to `COc1ccc(CCN(C)CCCC(C#N)(c2cc(OC)c(OC)c(OC)c2)C(C)C)cc1OC` (stereo unspecified), the outcome was inactive.

In the case of `N=c1nc(N2CCCCC2)cc(N)n1O`, the outcome was inactive.

For `CCC(C)S` (stereo unspecified), the activation was 0.209% [at 2.04 µM] (inactive).

On to `CCN1CCC[C@H]1CNC(=O)c1c(O)c(Cl)cc(Cl)c1OC`, for which the result was inactive.

For `CCc1cccc2c(CCO)c[nH]c12`, the outcome was inactive.

As for `NS(=O)(=O)c1cc2c(cc1Cl)NC(C1CC3C=CC1C3)NS2(=O)=O` (stereo unspecified), the outcome was inactive.

As to `O=C(O)CCCc1ccccc1`, the outcome was inactive.

As to `Cn1cc(S(C)=O)c(=O)c2ccc(F)cc21` (stereo unspecified), the outcome was inactive.

`CC(=O)OCC(CCn1cnc2cnc(N)nc21)COC(C)=O`: the outcome was inactive.

Test system in another experiment: not listed separately
The experiment can be described thus: Human pregnane X receptor (PXR) small molecule agonists, qHTS cell viability counter screen (AID 1346977). Also: nearly all actives have a fitted effect of over 50% in size. Also: potency is read from the fitted curve at half-maximal effect. The conditions noted are these: PXR-Luc HepG2 viability, CellTiter-Fluor, 24 h; series mostly up to 92.4 µM. The gist of the method:
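Tox21 qHTS format; PXR-Luc HepG2, 2,000/well, charcoal-stripped FBS 5%. Cpd exposure 24hr. Read: CellTiter-Fluor fluorescence, multiplexed with luciferase.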
Turning to `CC(C)(C)c1ccc(O)c(O)c1`, the Potency entry is “inactive”.

On to `Oc1ccc(C2CNCCc3c2cc(O)c(O)c3Cl)cc1` (stereo unspecified), for which the Potency result is “inactive”.

In the case of `CC(=O)Nc1c(I)cc(I)c(C(=O)O)c1I`, the Potency result was “inactive”.

As for `Cc1cnc(NS(=O)(=O)c2ccc(N)cc2)nc1`, the Potency result was “inactive”.

As to `COc1cc(C(=O)N2CCCCCCC2)cc(OC)c1OC`, the Potency entry was “inactive”.

Take `NS(=O)(=O)c1ccc(C(=O)O)cc1`: the Potency entry is “inactive”.

For `CC(NC(CCc1ccccc1)C(=O)O)C(=O)N1C(=O)N(C)CC1C(=O)O` (stereo unspecified), the Potency result was “inactive”.

With `N#Cc1ccc(C2CCCc3cncn32)cc1` (stereo unspecified), the Potency entry is “inactive”.

Turning to `Cc1ccc(Cl)cc1Cl`, the Potency entry is “inactive”.

On to `COCCc1ccc(OCC(O)CNC(C)C)cc1` (stereo unspecified), for which the Potency entry is “inactive”.

Consider `CCCC(=O)O[C@]1(C(=O)CO)CC[C@H]2[C@@H]3CCC4=CC(=O)CC[C@]4(C)[C@H]3[C@@H](O)C[C@@]21C`, for which the Potency result is “inactive”.

Consider `CCOC(=O)c1cccc(N)c1`, for which the Potency result was “inactive”.

As for `CCN(CC)CCOCCOC(=O)C1(c2ccccc2)CCCC1`, the Potency is 26.6 µM (active).

With `NC(=O)c1cn(Cc2c(F)cccc2F)nn1`, the Potency entry is “inactive”.

Turning to `O=c1n(CCO)c(=O)n(CCO)c(=O)n1CCO`, the Potency entry was “inactive”.

Take `NS(=O)(=O)c1cc(C(=O)O)cc(N2CCCC2)c1Oc1ccccc1`: the Potency entry was “inactive”.

For the compound `CN1CC(=O)NC1=N`, the Potency result was “inactive”.

With `CCCCCCOC(=O)CCCCC(=O)OCCCCCC`, the Potency entry is “inactive”.

For the compound `COc1c(N2C[C@@H]3CCCN[C@@H]3C2)c(F)cc2c(=O)c(C(=O)O)cn(C3CC3)c12`, the Potency entry is “inactive”.

Regarding `CO[C@]12C[C@@H](COC(=O)c3cncc(Br)c3)CN(C)[C@@H]1Cc1cn(C)c3cccc2c13`, the Potency result is “inactive”.

With `CC(C)(O)C#CC(C)(C)O`, the Potency entry was “inactive”.

Turning to `COc1ccc(CCN(C)CCCC(C#N)(c2cc(OC)c(OC)c(OC)c2)C(C)C)cc1OC` (stereo unspecified), the Potency was 26.6 µM (active).

For the compound `N=c1nc(N2CCCCC2)cc(N)n1O`, the Potency result is “inactive”.

In the case of `CCC(C)S` (stereo unspecified), the activity change, negative = cytotoxicity is 2.43% [at 3.27 µM] (inactive).

Take `CCN1CCC[C@H]1CNC(=O)c1c(O)c(Cl)cc(Cl)c1OC`: the Potency entry was “inactive”.

As for `CCc1cccc2c(CCO)c[nH]c12`, the Potency entry was “inactive”.

As for `NS(=O)(=O)c1cc2c(cc1Cl)NC(C1CC3C=CC1C3)NS2(=O)=O` (stereo unspecified), the Potency result is “inactive”.

For `O=C(O)CCCc1ccccc1`, the Potency entry is “inactive”.

Take `Cn1cc(S(C)=O)c(=O)c2ccc(F)cc21` (stereo unspecified): the Potency entry is “inactive”.

For the compound `CC(=O)OCC(CCn1cnc2cnc(N)nc21)COC(C)=O`, the Potency result was “inactive”.
